The values below come from PubChem BioAssay.

Experiment [1] can be described thus: viability loss in pontine glioma line – cell-based, SU-DIPG-XVII, MIPE5.0, CellTiter-Glo, qHTS, dose response (AID 1347060).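 On AC50: cells exposed to compound for 48 hours before viability readout.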 Conditions: CellTiter-Glo ATP luminescence. For orientation: ATP-based viability assays read luminescence as a measure of living cells.
Experiment [2] is described as follows: viability loss in pontine glioma line – cell-based, SU-DIPG-XIII, MIPE4.0, CellTiter-Glo, qHTS, dose response (AID 1347061; cut-off not given, nearly all actives have AC50 up to about 37 µM;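 further: cells exposed to compound for 48 hours before readout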). The conditions noted are these: CellTiter-Glo ATP luminescence.
A short description of experiment [3]: viability loss in pontine glioma line – cell-based, SU-DIPG-XXV, MIPE5.0, CellTiter-Glo, qHTS, dose response (AID 1347065).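 Further: cells exposed to compound for 48 hours before ATP readout.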 The conditions noted are these: CellTiter-Glo ATP luminescence.
A short description of experiment [4]: growth inhibition of DIPG cells – cell-based, MIPE5.0 library, qHTS (AID 1347068; cut-off not given, nearly all actives have IC50 up to about 30 µM;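 on IC50: cells exposed to compound for 48 hours before viability readout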). The conditions noted are these: SU-DIPG-XXV viability. (In general: In qHTS, concentration-response curves come from the screen itself.)
The nature of experiment [5]: viability loss in pontine glioma line – cell-based, JHH-DIPG-1, MIPE4.0, CellTiter-Glo, qHTS, dose response (AID 1347062; cut-off not given, nearly all actives have AC50 up to about 27 µM;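 on AC50: cells exposed to compound for two days before readout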). Conditions: JHH-DIPG-1 viability, CellTiter-Glo ATP luminescence.
Experiment [6] is described as follows: viability loss in pontine glioma line – cell-based, SU-DIPG-IV, MIPE4.0, CellTiter-Glo, qHTS, dose response (AID 1347063; cut-off not given, nearly all actives have AC50 up to about 30 µM;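 further: compound exposure lasted 48 hours before the viability readout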). Conditions: CellTiter-Glo ATP luminescence.
Experiment [7] in a line: viability loss in pontine glioma line – cell-based, SU-DIPG-XIII, MIPE5.0, CellTiter-Glo, qHTS, dose response (AID 1347064; cut-off not given, nearly all actives have AC50 up to about 23 µM;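 on AC50: cells exposed to compound for 48 hours before the viability read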). Conditions: CellTiter-Glo ATP luminescence.
Experiment [8] in a line: JHH-DIPG-1 glioma cell viability, MIPE5.0 library, CellTiter-Glo luminescence, qHTS (AID 1347067).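 Further: cells exposed to compound for 48 hours before readout.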 Conditions: JHH-DIPG-1 glioma viability, CellTiter-Glo ATP luminescence.
Experiment [9] in a line: growth inhibition of DIPG cells – cell-based, MIPE4.0 library, CellTiter-Glo luminescence, qHTS (AID 1347066; cut-off not given, nearly all actives have AC50 up to about 30 µM;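 further: cells exposed to compound for 48 hours before readout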). The conditions noted are these: SU-DIPG-VI viability, CellTiter-Glo ATP luminescence.
A short description of experiment [10]: viability loss with induced miR-34 in A549 – imaging, A549 dox-inducible miR-34, nuclei and caspase counts, primary screen (AID 1347080;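 active means compounds whose cell count with miR-34 switched on is under 0.7 times the count with it off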). Conditions: A549 miR-34 inducible, Hoechst nuclei count, 48 h.
Experiment [11] in a line: MELAS cybrid and Rieske KO viability enhancers – cell-based, MELAS cybrids, Rieske KO mouse fibroblasts, CellTiter-Glo, primary screen (AID 1508586;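 active means mean z-score across replicates of 1.96 or higher in either the MELAS or the Rieske mutant cell line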;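 further: z relative to plate mean and SD of compound and empty wells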). The conditions noted are these: low glucose.
A short description of experiment [12]: compounds altering HSF1 focus formation in cells – imaging, Selleck Cancer Library (AID 1347162; in the data active means plate-normalised HSF1 focus index below about 0.46). Conditions: human cells, HSF1 nuclear foci imaging, at 10 µM; SSMD: measured here: HSF1 foci SSMD mean; cell count: measured here: cell number; plate-normalised HSF1 focus index: stronger effect = lower value.
The nature of experiment [13]: compounds altering circadian rhythm period length – cell-based, LOPAC library, luminescence reporter (AID 2774; call rule not given here;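 further: values are relative to mean of DMSO wells on each plate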). Conditions: circadian reporter cells, at 7 µM, actives lie on both sides.
The subject of experiment [14] is Hepatitis C virus NS3 helicase. Description: blockers of NS3h binding to ssDNA – biochemical, fluorescence polarization, LOPAC1280 library, primary screen (AID 687035; in the data active means inhibition above about 37%). The conditions noted are these: Purified HCV NS3 helicase, Cy5-dT15 ssDNA binding fluorescence polarization; stronger effect = higher value; concentration not given here. A general note: Polarisation of emitted light reports the rotation of a fluorescent probe.

Experiment [15] is described as follows: compounds altering Cy5-DNA-NS3h complex signal – biochemical, LOPAC1280, artefact control for HCV NS3 helicase inhibitor project (AID 687037; call rule not given here). Conditions: Cy5-DNA-NS3h complex fluorescence interference counterscreen.
Experiment [16] has as its system Aerobactin synthetase IucA (Klebsiella pneumoniae, hypervirulent). Description: biochemical IucA inhibition screen of LOPAC library by absorbance (AID 1346212; call rule not given here;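 further: 100% = no compound wells and 0% = no enzyme wells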). The conditions noted are these: IucA enzyme assay, absorbance (OD) readout; stronger effect = lower value;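 tested at 8 µM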.
Experiment [17] in a line: P. berghei load reduction in hepatocytes – cell-based, HepG2, luciferase luminescence, HepG2 viability, primary screen (AID 624349; in the data active means parasite load remaining mostly below about 12%, no sharp cut-off; inactive means mostly above about 10%;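 further: 100% = mean of DMSO negative control wells on the same plate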). Conditions: P. berghei liver stage in HepG2, luciferase luminescence, concentration not given here; parasite load remaining: stronger effect = lower value; viability: measured here: HepG2 viability without parasites.
Experiment [18] can be described thus: signal quenchers or enhancers, Cy5 substrate/SSB – biochemical, NIH Clinical Collection, E. coli SSB, artefact control for HCV NS3 helicase inhibitor project (AID 743268; call rule not given here). The conditions noted are these: Cy5-oligo bound E. coli SSB, fluorescence interference.
The test system of experiment [19] is Hepatitis C virus NS3 helicase. Description: blockers of NS3h binding to DNA – biochemical, fluorescence polarization, NIH Clinical Collection, primary screen (AID 743270; call rule not given here). The conditions noted are these: NS3 helicase binding to Cy5-dT15 DNA, stronger effect = higher value, concentration not given here.
For experiment [20], the target named is Single-stranded DNA-binding protein (Escherichia coli (strain K12)) (UniProt P0AGE0). Description: SSB-ssDNA binding inhibitors – biochemical, fluorescence polarization, NIH Clinical Collection, counter-screen for HCV NS3 helicase inhibitor project (AID 743271; in the data active means inhibition above about 28%). Conditions: E. coli SSB-DNA binding, stronger effect = higher value, concentration not given here.
The nature of experiment [21]: compounds distorting NS3 helicase fluorescence signal – biochemical, NIH Clinical Collection, artefact control for HCV NS3 helicase inhibitor project (AID 743272; call rule not given here;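 further: HCV NS3 helicase with a Cy5 labelled single stranded DNA probe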). The conditions noted are these: fluorescence interference counterscreen, HCV NS3 helicase assay; stronger effect = lower value.
A short description of experiment [22]: galactose survival enhancers in mitochondrial complex I cybrids – cell-based, galactose medium, ATP luminescence, primary screen (AID 1645843;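 active means z-score of at least 1.8 in each of two replicates, scored against plate mean and spread of sample wells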;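 further: positive z means more ATP and so rescue of galactose-driven cybrid death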). The conditions noted are these: complex I mutant cybrid cells, 72 h, stronger effect = higher value.
Setting [23] is: stronger effect = lower value, cell number ratio, induced over uninduced.
Setting [24] is: measured here: relative caspase fold change +Dox/-Dox.
Where [25] appears, read: measured here: total cells with miR-34 induction, stronger effect = lower value.
Setting [26] is: measured here: total cells without miR-34 induction.
Where [27] appears, read: MELAS cybrid survival, CellTiter-Glo 48 h, stronger effect = higher value.
[28] abbreviates: Rieske KO mouse fibroblast survival, CellTiter-Glo 72 h.

SMILES strings stand for the structures. “And” between values parts separate entries of the source, which are not always exact repeats. Equal values may be shown once. Records with an inconclusive call do not appear. The source made the active and inactive calls. Unless noted, cut-off not given; nearly all actives show AC50 up to about 26 µM.

For the compound `Cc1ccccn1.[Cl][Pt][Cl].[NH2-]`, the compound was classed as inactive in experiment [1], in experiment [2], in experiment [3] and in [4].

Take `CSCC[C@@H](NC(=O)[C@@H](Cc1ccccc1)NC(=O)CNC(=O)CNC(=O)[C@@H](N)Cc1ccc(O)cc1)C(=O)O`: the call in experiment [1], in [2], in experiment [5], in experiment [6], in experiment [7] and in experiment [3] was inactive. The call in experiment [8] and in experiment [4] was inactive.

A word on the AC50: it is the midpoint of the concentration-response curve, whichever way the signal moves. The IC50 is the point on the concentration scale where inhibition reaches its midpoint. Regarding `CCN1CCN(C(=O)Cc2ccc(Nc3ncc(F)c(Nc4ccc(C(=O)Nc5ccccc5Cl)cc4)n3)cc2)CC1`, the AC50 is 1.86 µM (active) in experiment [1]; 10.5 µM (active) in experiment [5]; 8.33 µM (active) in [6]; 6.61 µM (active) in [7]; 1.05 µM (active) in [3]; 5.9 µM (active) in [9]. Also, in experiment [8], the AC50 was 3.72 µM (active). Moreover, the outcome in experiment [2] was inactive. The IC50 in experiment [4] was 23.5 µM (active). Also, the fold change in [10] (setting [23]) is 0.811 (inactive); in experiment [10] (setting [24]) it was 0.731. Further, the cell count in experiment [10] (setting [25]) is 705; in experiment [10] (setting [26]) it was 869. Also, the z-score is 2.83 (active) in experiment [11] (setting [27]) and -1.29 in experiment [11] (setting [28]).

Regarding `O=C(Oc1ccc([N+](=O)[O-])cc1)N1CCC(C(O)(c2ccc3c(c2)OCO3)c2ccc3c(c2)OCO3)CC1`, the compound was called inactive in experiment [1], in experiment [2], in experiment [5], in experiment [6], in experiment [7] and in experiment [3]. Moreover, the compound was classed as inactive in [9], in experiment [8] and in [4]. The fold change in experiment [10] (setting [23]) was 1.03 (inactive) and 0.881 (inactive); in [10] (setting [24]), 1.13 and 1. Also, the cell count is 6030 and 8340 in experiment [10] (setting [25]); 5850 and 9460 in [10] (setting [26]); 6730 in experiment [12]. Moreover, the SSMD in experiment [12] is 3.32. Also, in experiment [12], the plate-normalised HSF1 focus index is 1.2 (inactive). Moreover, the z-score was -0.115 (inactive) in experiment [11] (setting [27]) and -0.259 in experiment [11] (setting [28]).

In general, inhibition refers to the drop in the measured response relative to a control, in per cent. What is called remaining activity is the signal under treatment as a percentage of the control signal. `CCCN(CCC)CCc1c[nH]c2ccc(C(N)=O)cc12`: the period change in experiment [13] is 0.085 h (inactive). The inhibition in experiment [14] is 0% (inactive). For the same compound, the fluorescence ratio (interference) in experiment [15] is 1.1 (inactive). Moreover, the remaining activity in [16] was 109% (inactive).

In the case of `COc1cc2cc(c1Cl)N(C)C(=O)C[C@H](OC(=O)C(C)C)[C@]1(C)O[C@@H]1[C@H](C)[C@@H]1C[C@@](O)(NC(=O)O1)[C@H](OC)/C=C/C=C(\C)C2`, the result in experiment [1], in experiment [2], in [5], in experiment [6] and in experiment [9] was inactive. In addition, the AC50 in [7] was 0.0332 µM (active); in [3], 0.00662 µM (active); in [8] it was 0.00742 µM (active).

Turning to `C=CCN(C1=NCCN1)c1c(Cl)cccc1Cl`, the inhibition in [14] is -4% (inactive). Besides, the fluorescence ratio (interference) in experiment [15] was 1 (inactive). The remaining activity in experiment [16] is 95.7% (inactive).

In the case of `C/C(=C\c1csc(C)n1)[C@@H]1C[C@@H]2O[C@@H]2CCC[C@H](C)[C@H](O)[C@@H](C)C(=O)C(C)(C)[C@@H](O)CC(=O)O1`, the AC50 is 0.00662 µM (active) in [1] and 0.00934 µM (active) in experiment [3]. In addition, the compound was classed as inactive in experiment [2], in [7] and in experiment [9].

On to `N=c1c2c(-c3ccccc3)c(-c3ccccc3)n(Cc3ccccc3)c2ncn1C1CCC(O)CC1` (stereo not given), for which the AC50 was 18.6 µM (active) in experiment [1], 8.33 µM (active) in experiment [6], 16.6 µM (active) in [7] and 20.9 µM (active) in experiment [3]. For the same compound, in [2], the compound was classed as inactive. In [4], the IC50 is 18.6 µM (active).

In the case of `C/C(=C\c1csc(C)n1)[C@@H]1C[C@@H]2O[C@]2(C)CCC[C@H](C)[C@H](O)[C@@H](C)C(=O)C(C)(C)[C@@H](O)CC(=O)O1`, the values for the AC50 in experiment [1] and in [3] were 0.00263 µM (active) and 0.00166 µM (active), respectively. The outcome in experiment [2], in experiment [5], in [6], in [7] and in [9] was inactive.

As a reminder, the viability is a read-out of living cells in per cent, often relative to untreated cells. As for `C[C@]12Cc3cn[nH]c3C[C@@H]1CC[C@@H]1[C@@H]2CC[C@@]2(C)[C@H]1CC[C@]2(C)O`, the parasite load remaining in experiment [17] is 50.6% (inactive) and 13.2% (inactive). Further, the viability in [17] is 69.5% and 91.5%. The fluorescence ratio was 0.94 (inactive) in experiment [18] and 0.96 (inactive) in [21]. Further, the inhibition was -1.97% (inactive) in [19] and -2.76% (inactive) in [20]. Besides, the z-score in experiment [22] is -0.265 (inactive).
